CtBP-E1A blk = CtBP/E1A binding inhibition; AID 651724; AlphaScreen GST-E1A/His-CtBP binding, 1536-well; active compounds read low; activity change, % (test concentration not listed); 0.49% of 340,000 active
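GST-E1A and His-tagged CtBP (125 nM each as 5X stock) were preincubated with pin-transferred compound for 2 h at 37 °C in the dark, then glutathione donor and nickel acceptor beads were added for 1 h before AlphaScreen reading.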
Six1-Eya2 blk = Six1/Eya2 interaction inhibition; activity change, % (concentration not given with the values); 0.56% of 360,000 active; AlphaScreen GST-Six1/His-Eya2 binding, biochemical; active compounds read low; Q15475+O00167
Target sequence (O00167 whole entry, looked up): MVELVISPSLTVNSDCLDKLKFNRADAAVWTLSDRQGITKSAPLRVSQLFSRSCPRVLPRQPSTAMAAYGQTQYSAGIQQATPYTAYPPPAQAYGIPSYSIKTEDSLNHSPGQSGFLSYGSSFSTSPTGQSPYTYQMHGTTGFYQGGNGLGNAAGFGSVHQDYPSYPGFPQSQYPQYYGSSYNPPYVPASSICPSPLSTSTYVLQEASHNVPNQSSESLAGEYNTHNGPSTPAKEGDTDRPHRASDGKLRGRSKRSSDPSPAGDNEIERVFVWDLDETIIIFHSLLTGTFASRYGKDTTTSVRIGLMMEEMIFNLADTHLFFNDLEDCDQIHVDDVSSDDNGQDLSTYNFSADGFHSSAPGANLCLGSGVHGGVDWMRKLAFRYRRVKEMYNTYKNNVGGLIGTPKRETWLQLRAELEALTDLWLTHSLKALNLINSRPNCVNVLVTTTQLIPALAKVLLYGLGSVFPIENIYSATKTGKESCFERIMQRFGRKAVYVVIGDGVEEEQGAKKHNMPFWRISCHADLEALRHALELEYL
Target sequence (Q15475 whole entry, looked up): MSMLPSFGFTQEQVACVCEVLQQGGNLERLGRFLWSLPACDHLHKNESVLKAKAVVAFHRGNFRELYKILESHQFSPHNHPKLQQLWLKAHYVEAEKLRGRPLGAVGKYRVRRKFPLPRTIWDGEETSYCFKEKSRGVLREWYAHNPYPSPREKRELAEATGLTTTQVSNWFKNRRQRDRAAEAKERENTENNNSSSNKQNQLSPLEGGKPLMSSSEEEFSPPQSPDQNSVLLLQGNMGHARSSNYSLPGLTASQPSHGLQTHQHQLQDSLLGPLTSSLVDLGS
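AlphaScreen luminescence read after one hour at 37 °C in darkness. Pin-transferred compounds met GST-Six1 and His-Eya2 protein (5X stock 250 nM/500 nM) plus glutathione donor and Ni-chelate acceptor beads (5X, 50 ug/mL).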
L3MBTL1 inh = blocks human L3MBTL1; Q9Y468; AlphaScreen L3MBTL1–H3K9me1 peptide binding; Potency, µM (doses to about 57.1 µM), without a hit: at the highest dose activity, negative = inhibition, usual class: inhibitors; 0.66% of 230,000 active; AID 485360; active = well fitted inhibition curve with a large enough effect; inconclusive = small, poorly fitted or top-dose-only effect; inactive = no such curve, though single readings can be large or run the other way; note: potency is the fitted concentration of half-maximal effect; nearly all actives have a fitted effect of over 60% in size
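L3MBTL1 (50 nM) pre-complexed 30 min with biotinylated H3(1-15)K9me1 peptide (75 nM), then compounds added for 30 min at room temperature; AlphaScreen streptavidin donor/nickel chelate acceptor beads (10 ug/mL final) read after 30 min dark incubation.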
KDM4E inh = blocks human JMJD2E demethylase activity | B2RXH2 | JMJD2E catalytic domain, FDH-coupled NADH fluorescence (FDH is formaldehyde dehydrogenase) | Potency, µM (highest dose often 57.1 µM), without a hit: top-dose activity change, negative = inhibition, hits mostly inhibitors | 1.6% of 230,000 active | AID 2147; active = well fitted inhibition curve with a large enough effect, not every such curve was filed as active; inconclusive = small, poorly fitted or top-dose-only effect, or another doubt; inactive = no such curve, though single readings can be large or run the other way;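 note: potency is the fitted concentration of half-maximal effect; 0% = wells with enzyme and -100% = buffer wells without enzyme; nearly all actives have a fitted effect of over 50% in size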
* = called active by the depositor; ? = inconclusive; . = not tested or not shown; ! = a repeat was not active; [ ] = remark or other dose. The sample as a whole holds a higher share of hits than the screen did. Cut-off read from the data, not from the text of the source, unless noted: active = activity change below about -65%; inconclusive = mostly about -30% to -63%; inactive = weaker than that. Unless noted, % is set by controls: 0 for no effect and ±100 for the full control effect.

SMILES	CtBP-E1A blk	Six1-Eya2 blk	L3MBTL1 inh	KDM4E inh
CN(C)[C@@H]1C(=O)C(C(N)=O)=C(O)[C@@]2(O)C(=O)C3=C(O)c4c(O)cccc4[C@@](C)(O)[C@H]3[C@H](O)[C@@H]12	-67*!	?	1µM*!	?
CCn1c(O)c(/C=N/NC(=O)c2ccccc2)c(=O)[nH]c1=S	-91*	-93*	.	32µM*
COC1=CC2C3Cc4ccc(OC)c(O)c4[C@]2(CCN3C)CC1=O (stereo partly drawn)	.	.	.	0%
CC(C)c1ccc(N2C(=O)NC(=O)/C(=C\C=C\c3ccco3)C2=O)cc1	-1	-19	.	-9%
CC(N)[C@@H](O)c1ccccc1 (stereo partly drawn)	.	.	.	9%
N[C@@H](Cn1oc(=O)[nH]c1=O)C(=O)O	7	-2	.	20µM*
Cc1ccc(N2C(=O)NC(=O)/C(=C\c3ccc([N+](=O)[O-])o3)C2=O)cc1	.	.	3.5µM*	-9%
COC(C)C(O)(C(=O)OC1=CCN2CC[C@H](O)[C@H]12)C(C)C (stereo partly drawn)	.	.	.	-2%
CCN(CC)C(=O)N[C@@H]1C[C@H]2c3cccc4[nH]cc(c34)C[C@@H]2N(C)C1	.	.	.	5%[25.5 µM]
CN1CC[C@@]2(C)c3cc(O)ccc3N(C)C12 (stereo partly drawn)	.	.	.	5µM*
CCOc1ccc2nc(N=Nc3c(O)[nH]c(=S)[nH]c3=O)sc2c1	5	0	7.9µM*	-6%
c1cc2cc(c1)C[n+]1ccc(c3ccccc31)NCc1ccc(cc1)CNc1cc[n+](c3ccccc13)C2	.	.	.	18µM*
Nc1nonc1C(=O)N/N=C/c1ccc([N+](=O)[O-])o1	0	?	35µM*	-5%
CCOc1ccc(N2C(=O)NC(=O)/C(=C\c3cc(OC)c(OC)cc3[N+](=O)[O-])C2=O)cc1	-5	-12	-8%	.
CC(C)c1cccc(O)c(=O)c1	-5	-17	-1%	7.9µM*
COc1ccccc1/C=N/N=C(/N)N[N+](=O)[O-]	-5	4	.	?
Cc1ccc(S(=O)(=O)NN)c(C)c1N1CCCC1=O	-19	7	56%	-28%
O=c1cccc2n1CC1CC2CN(CCO)C1 (stereo not drawn)	.	.	.	-19%
O=C(Oc1ccccc1)N(c1ccccc1)c1ccccc1	-3	4	58%	-5%
CC(=O)C1=C(O)[C@@H]2[C@@H]3c4c[nH]c5cccc(c45)C[C@@H]3C(C)(C)N2C1=O	.	.	.	13µM*
C=C(C)C(=O)CP(=O)(OCC)OCC	.	.	.	7%
CC(C)CN(C(=O)CN1CC=C(c2ccccc2)CC1)c1c(N)n(CC(C)C)c(=O)[nH]c1=O	-2	5	4%	28µM*
CCN(C(=O)CN1CC=C(c2ccccc2)CC1)c1c(N)n(Cc2ccccc2)c(=O)[nH]c1=O	0	-1	3%	-12%
O=P(c1ccccc1)(c1ccccc1)N1CC2(CC2)CC(O)(c2ccccc2)C1 (stereo not drawn)	.	.	.	-11%
CCOc1cc(C=O)ccc1O	2	1	-3%	.
SMILES	CtBP-E1A blk	Six1-Eya2 blk	L3MBTL1 inh	KDM4E inh
NC(Cc1ccccc1)c1nc2ccccc2[nH]1 (stereo not drawn)	-6	-14	.	.
CN1C(=O)/C(=C/c2cccn2-c2ccc3ccccc3c2)C(=O)NC1=S	-21	-79*	?	-2%
O=C1c2ccccc2C(=O)c2ccccc21	.	.	.	3%
COc1cccc(N2C(=O)NC(=O)/C(=C/c3ccc([N+](=O)[O-])s3)C2=O)c1	-22	?	.	25µM*
C[C@@]12CCC3c4ccc(OS(=O)(=O)O)cc4CCC3C1CCC2O (stereo partly drawn)	.	.	.	188%
CC1[C@H]2Cc3ccc(O)cc3[C@]1(C)CCN2CCc1ccccc1 (stereo partly drawn)	-8	1	?	.
c1cc2c(cc1[C@H]1OC[C@@H]3[C@H]1CO[C@H]3c1ccc3c(c1)OCO3)OCO2	.	.	.	-15%
COC(=O)[C@@]1(Cc2ccccc2)[C@H]2c3cc(C(=O)N(C)C)n(C)c3C[C@H]2CN1C(=O)c1ccccc1	.	.	.	-22%
C=C(CC1(CNP(=O)(c2ccccc2)c2ccccc2)CC1)c1ccccc1	.	.	.	14%
O=C(N/N=C/c1c(O)n(Cc2ccco2)c(=O)[nH]c1=O)c1ccccc1	-85*	-86*	.	?
COc1ccc(N2C(=O)NC(=O)/C(=C/c3ccc([N+](=O)[O-])s3)C2=O)cc1	.	-73*	.	20µM*
CN1CC[C@]2(C)c3cc(O)ccc3N(C)[C@@H]12	.	.	.	2.2µM*
C[C@@H]1O[C@H](O[C@@H]2C[C@@H](O)[C@]3(CO)[C@H]4[C@H](O)C[C@]5(C)[C@@H](C6=CC(=O)OC6)CC[C@@]5(O)[C@@H]4CC[C@]3(O)C2)[C@@H](O)[C@H](O)[C@H]1O	.	.	.	1%
O=C1C=Cc2ccccc2C1=O	.	.	-25%	14µM*
O=c1c(O)c(-c2ccc(O)c(O)c2)oc2c(O)c(O)cc(O)c12	.	.	.	2.8µM*
C[C@H]1OC[C@@H](C[N+](C)(C)C)O1	4	-17	8%	25µM*!
CNCCc1ccc(O)c(O)c1	3	0	.	14µM*
CN1CC=C(c2c[nH]c3ccccc23)CC1	6	-4	32µM*	?
C[C@H]1O[C@H](O[C@H]2[C@H](O)[C@@H](O)[C@@H](O)[C@H](O)[C@@H]2O)[C@@H](N)C[C@@H]1NC(=N)C(=O)O	.	.	.	1%
C=CCN1C(=O)NC(=O)/C(=C/c2cc3c4c(c2)CCCN4CCC3)C1=O	1	-9	28µM*	20µM*
CC(=NNC(=S)N1CC2CCC(CC2)C1)c1nccs1	-97*	-89*	.	.
NC(Cc1ccccc1)c1csc(Nc2ccccn2)n1 (stereo not drawn)	-90*	-86*	.	.
N/C(=N\N=C\c1ccc(O)cc1O)N[N+](=O)[O-]	-83*	-74*	.	25µM*
CN(C)C1C(=O)C(C(N)=O)=C(O)[C@@]2(O)C(=O)C3=C(O)c4c(O)cccc4[C@](C)(O)C3C(O)C12 (stereo partly drawn)	.	.	.	8.9µM*
COc1cc2c(cc1O)C[C@H]1NCCc3cc4c(c-2c31)OCO4	-79*	-65*	35µM*	?
COc1ccc(-c2nc3ccccc3c(=O)o2)cc1	-2	-2	3%	25µM*
N/C(=N\[N+](=O)[O-])N/N=C/c1ccc(O)cc1	-18	-3	2%	2%
O=C1NC(=O)C2(Cc3ccccc3N3CCCC32)C(=O)N1c1ccc(Cl)cc1 (stereo not drawn)	-10	-4	-10%	25µM*
COc1cc2c(cc1OC)-c1c3c(cc4c1[C@@H](C2)N(C)CC4)OCO3	?	?	-9%	?
